The supplement of paper PMC12669032
Unmarked numbers belong to inactive results.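 Rule for the calls: active = AUC reduced over 20% with Padj below 0.05 in at least 2 of 3 replicates; inactive = otherwise.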

Tests used:
Assay in all cases: growth AUC relative to DMSO control (median of replicates) (fraction); higher = more growth (less inhibition), active = hit call of the paper
Details in all cases: 20 µM; 24 h
Akkermansia muciniphila = test system: Akkermansia muciniphila
Procedure, shortened: (§1)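 Gut bacterial monocultures in mGAM were treated with 20 µM compound (1% DMSO) and grown anaerobically at 37 °C in round-bottom 96-well plates from OD600 0.05. OD600 was read hourly for 24 h, with the minimum OD set to 0. Area under the growth curve was normalised to the plate median of solvent-only wells, or to row and column medians on the industrial chemical plate. Each value is the median of three biological replicates, each grown on a separate day.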

Bacteroides caccae = test system: Bacteroides caccae
Procedure, shortened: as §1

Bacteroides clarus = test system: Bacteroides clarus
Procedure, shortened: as §1

Bacteroides dorei = test system: Bacteroides dorei
Procedure, shortened: as §1

Bacteroides stercoris = test system: Bacteroides stercoris
Procedure, shortened: as §1

[1] = test system: Bacteroides thetaiotaomicron
Procedure, shortened: as §1

Bacteroides uniformis = test system: Bacteroides uniformis
Procedure, shortened: as §1

[2] = test system: Bifidobacterium longum subsp. longum
Procedure, shortened: as §1

Clostridium difficile = test system: Clostridium difficile
Procedure, shortened: as §1

Collinsella aerofaciens = test system: Collinsella aerofaciens
Procedure, shortened: as §1

SMILES	growth AUC (Akkermansia muciniphila)	growth AUC (Bacteroides caccae)	growth AUC (Bacteroides clarus)	growth AUC (Bacteroides dorei)	growth AUC (Bacteroides stercoris)	growth AUC [1]	growth AUC (Bacteroides uniformis)	growth AUC [2]	growth AUC (Clostridium difficile)	growth AUC (Collinsella aerofaciens)
CCOC(=O)c1ccccc1S(=O)(=O)NC(=O)Nc1nc(Cl)cc(OC)n1	1.1	0.991	1.03	0.933	0.97	1.01	0.962	1.4	1.03	0.993
Clc1cccc(C(Cl)(Cl)Cl)n1	1.16	1.01	1.01	0.948	1.03	1.02	0.961	1.06	1.01	0.974
CCOP(=S)(OCC)SCCS(=O)CC (stereo not given)	1.04	1.02	0.979	0.985	1.02	1.02	1.05	1	0.967	1
CO/C=C(/C(=O)OC)c1ccccc1COc1cccc(C(F)(F)F)n1	0.949	0.984	0.945	0.995	0.91	0.936	0.927	0.983	1.01	0.978
CNC(=O)/C(=N\OC)c1ccccc1Oc1ccccc1	0.873	0.981	0.959	0.97	0.953	1.02	0.998	0.987	1.01	1.03
CC(C)N1C(=O)c2ccccc2NS1(=O)=O	1.21	0.999	0.999	0.946	1	1.01	0.977	1.06	0.98	0.967
OC(c1ccc(Cl)cc1)(c1cncnc1)c1ccccc1Cl (stereo not given)	0.992	0.89	0.887	0.893	0.686	0.503 (active)	0.632 (active)	0.921	1.01	0.984
O=C1C(Cl)=C(Cl)C(=O)c2ccccc21	0.907	0.987	0.987	0.958	0.962	0.996	0.986	0.904	0.912	0.988
Cc1cc(Cl)ccc1O	1.04	1.02	1.03	1.01	1.09	1.03	1	0.911	1	1.01
C#CCC1=C(C)C(OC(=O)C2C(C=C(C)C)C2(C)C)CC1=O (stereo not given)	1.05	0.892	1.04	0.964	1.01	1.01	0.932	1.02	0.969	0.985
CN(C)S(=O)(=O)N(SC(F)(Cl)Cl)c1ccccc1	1.13	1.01	1.03	0.998	1.2	1.01	1.03	0.989	1.01	0.98
C[Si](Cn1cncn1)(c1ccc(F)cc1)c1ccc(F)cc1	0.895	0.891	0.907	0.854	0.952	0.895	0.913	0.923	1	0.931
C=CC(N)=O	1.01	0.985	1	0.963	0.983	0.99	1.01	0.875	1.01	1.01
CCCCc1c(C)nc(N(C)C)[nH]c1=O	0.964	1.01	0.966	0.984	1.03	0.989	0.982	0.998	0.997	1.05
O=[N+]([O-])c1ccc(O)c([N+](=O)[O-])c1	1.07	0.987	0.939	0.98	0.867	0.889	0.946	1	0.973	0.992
CO/C=C(/C(=O)OC)c1ccccc1Oc1cc(Oc2ccccc2C#N)ncn1	1.05	1.01	0.967	0.997	0.864	0.965	0.914	0.977	0.973	0.994
CCNc1nc(NC(C)C)nc(SC)n1	0.916	0.959	0.997	0.976	1.19	0.985	1	0.988	0.999	0.983
O=[N+]([O-])c1ccccc1	1.11	1.01	1.02	0.97	1.13	1.03	1	1.06	1.01	0.951
CO/N=C(/C(=O)OC)c1ccccc1CO/N=C(\C)c1cccc(C(F)(F)F)c1	0.96	0.937	0.897	1.02	0.993	0.956	0.994	0.975	1.09	0.993
CCSC(C)CC1CC(=O)C(/C(CC)=N/OC/C=C/Cl)=C(O)C1 (mixture of isomers)	1.13	1.05	1.03	1.01	1.11	1.01	1.02	1.01	1.04	1.04
CCNP(=S)(OC)O/C(C)=C/C(=O)OC(C)C (stereo not given)	0.983	0.966	0.957	0.998	1	0.953	0.993	0.983	0.986	1.01
O=C(O)C(F)(F)C(F)(F)C(F)(F)C(F)(F)C(F)(F)C(F)(F)C(F)(F)C(F)(F)C(F)(F)F	0.991	0.977	0.933	1.01	0.998	1.1	1.02	0.939	0.968	0.984
Clc1cc(Cl)nc(-c2ccccc2)n1	1.12	0.877	0.99	0.995	1	0.971	0.956	1.09	0.956	0.927
CSc1nc(N=[N+]=[N-])nc(NC(C)C)n1	0.963	1.04	0.993	1.04	0.975	1.02	1.07	0.849	1.02	0.998
CCCN(CCC)c1c([N+](=O)[O-])cc(S(C)(=O)=O)cc1[N+](=O)[O-]	0.897	0.942	0.963	0.937	0.856	0.987	0.954	0.948	0.965	0.914
COP(=O)(OC)O/C(=C/Br)c1ccc(Cl)cc1Cl	1.06	1	0.978	0.979	1.02	0.96	0.961	1.03	0.983	1
CNC(=O)Oc1cc(C)c(N(C)C)c(C)c1	1.02	1.03	0.971	1.04	0.852	0.995	1	0.991	1.1	0.995
COc1cc(OC)nc(Oc2cccc(Oc3nc(OC)cc(OC)n3)c2C(=O)[O-])n1.[Na+]	0.934	0.973	0.963	1.02	0.99	1.01	1	0.965	1.06	1.02
